Data on 26 compounds can be found in PubChem BioAssay (NCATS).

Inconclusive results are not listed. A number with no mark means an inactive call. Calls of active or inactive are those of the source. Calls follow the shape of the dose curve; as a rule, active = well fitted curve in the direction sought with a large enough effect; inconclusive = small, poorly fitted or top-dose-only effect, or another doubt; inactive = no such curve, though single readings can be large; an effect the other way counts as inactive or inconclusive.

The target in experiment [1] is Rap guanine nucleotide exchange factor 3 (Homo sapiens) (UniProt O95398). As to the kind of experiment: Confirmatory qHTS for antagonist of cAMP-regulated guanine nucleotide exchange factor 3 (EPAC1) (AID 1645880). Also: nearly all actives have a fitted effect of over 55% in size. Also: potency is read from the fitted curve at half-maximal effect. The method, boiled down:
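Nucleotide exchange uses 100 nM EPAC1, 250 nM RAP1B-BODIPY-GDP and 50 uM GDP, with compounds in a concentration-titration series. After 5 min at room temperature, fluorescence (480 nm ex/540 nm em) is read every 5 min for 30 min. Data are normalized to control ATA and DMSO.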
Background: Quantitative high-throughput screening tests each substance at several concentrations.

Experiment [2] shares this target. As to the kind of experiment: Confirmatory qHTS for agonist of cAMP-regulated guanine nucleotide exchange factor 3 (EPAC1) (AID 1645881). Also: nearly all actives have a fitted effect of over 75% in size. Also: potency is read from the fitted curve at half-maximal effect.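 As to activation: EPAC1 catalysed release of BODIPY-GDP from Rap1B seen as fluorescence loss; 100% = effect of cAMP agonist control.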
Experiment [3] concerns the target Rap guanine nucleotide exchange factor 4 (Homo sapiens) (UniProt Q8WZA2). As to the kind of experiment: Confirmatory qHTS for agonist of cAMP-regulated guanine nucleotide exchange factor 4 (EPAC2) (AID 1645884).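 Also: nucleotide exchange releases bodipy-GDP from Rap1 and this lowers its fluorescence; nearly all actives have a fitted effect of over 65% in size.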 Also: potency is read from the fitted curve at half-maximal effect. As to activation: % is scaled to controls: 0 for no effect and ±100 for the full control effect.
Experiment [4] has the same target. Kind of experiment: Confirmatory qHTS for antagonist of cAMP-regulated guanine nucleotide exchange factor 4 (EPAC2) (AID 1645885). Also: nearly all actives have a fitted effect of over 25% in size. Also: potency is read from the fitted curve at half-maximal effect. As to activity change, negative = inhibition: % is scaled to controls: 0 for no effect and ±100 for the full control effect.
Experiment [5] has as its target Rap guanine nucleotide exchange factor 3 (Homo sapiens) (UniProt O95398). As to the kind of experiment: Counterscreen qHTS for antagonist of cAMP-regulated guanine nucleotide exchange factor 3 (EPAC1) (AID 1645888).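 Also: fluorescence loss as bound BODIPY-GDP is released from Rap1B; % of control where 0% means no effect.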 The method, boiled down: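 Rap1B-BODIPY-GDP 250 nM + GDP 50 uM; cpds 7-pt, final 9.74 nM–152 uM (activator mode) or from 7.32 nM upwards (inhibitor mode); RT; FI 480/540 nm at 5 and 30 min, then ± cAMP, reread.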

Sequence of Rap guanine nucleotide exchange factor 4 (Homo sapiens) (Q8WZA2 whole entry, looked up): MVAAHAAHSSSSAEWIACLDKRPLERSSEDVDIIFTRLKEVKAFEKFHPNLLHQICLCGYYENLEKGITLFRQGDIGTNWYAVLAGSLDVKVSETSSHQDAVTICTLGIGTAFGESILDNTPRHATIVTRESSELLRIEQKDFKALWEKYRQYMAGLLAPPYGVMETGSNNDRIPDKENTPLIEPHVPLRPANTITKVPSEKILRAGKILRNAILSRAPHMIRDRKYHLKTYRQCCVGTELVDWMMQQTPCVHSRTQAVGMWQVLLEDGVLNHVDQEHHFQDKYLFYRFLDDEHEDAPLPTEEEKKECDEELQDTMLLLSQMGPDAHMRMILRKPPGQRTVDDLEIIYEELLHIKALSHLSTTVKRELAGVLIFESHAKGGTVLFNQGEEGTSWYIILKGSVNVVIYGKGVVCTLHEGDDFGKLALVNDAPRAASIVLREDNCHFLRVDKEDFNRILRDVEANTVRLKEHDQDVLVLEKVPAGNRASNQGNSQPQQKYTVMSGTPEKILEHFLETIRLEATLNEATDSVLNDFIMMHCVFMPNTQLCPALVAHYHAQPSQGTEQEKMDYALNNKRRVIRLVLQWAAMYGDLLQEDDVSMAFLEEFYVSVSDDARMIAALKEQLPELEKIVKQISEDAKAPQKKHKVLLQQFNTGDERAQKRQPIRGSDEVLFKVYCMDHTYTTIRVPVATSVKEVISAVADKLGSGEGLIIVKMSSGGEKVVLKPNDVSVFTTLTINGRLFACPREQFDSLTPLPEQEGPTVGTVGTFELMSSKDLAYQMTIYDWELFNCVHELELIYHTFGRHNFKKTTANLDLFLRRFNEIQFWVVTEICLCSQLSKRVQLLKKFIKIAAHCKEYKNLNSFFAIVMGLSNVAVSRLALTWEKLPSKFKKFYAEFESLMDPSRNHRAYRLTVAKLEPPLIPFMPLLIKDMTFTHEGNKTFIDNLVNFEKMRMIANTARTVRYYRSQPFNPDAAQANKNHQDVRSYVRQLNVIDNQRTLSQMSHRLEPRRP
Sequence of Rap guanine nucleotide exchange factor 3 (Homo sapiens) (O95398 whole entry, looked up): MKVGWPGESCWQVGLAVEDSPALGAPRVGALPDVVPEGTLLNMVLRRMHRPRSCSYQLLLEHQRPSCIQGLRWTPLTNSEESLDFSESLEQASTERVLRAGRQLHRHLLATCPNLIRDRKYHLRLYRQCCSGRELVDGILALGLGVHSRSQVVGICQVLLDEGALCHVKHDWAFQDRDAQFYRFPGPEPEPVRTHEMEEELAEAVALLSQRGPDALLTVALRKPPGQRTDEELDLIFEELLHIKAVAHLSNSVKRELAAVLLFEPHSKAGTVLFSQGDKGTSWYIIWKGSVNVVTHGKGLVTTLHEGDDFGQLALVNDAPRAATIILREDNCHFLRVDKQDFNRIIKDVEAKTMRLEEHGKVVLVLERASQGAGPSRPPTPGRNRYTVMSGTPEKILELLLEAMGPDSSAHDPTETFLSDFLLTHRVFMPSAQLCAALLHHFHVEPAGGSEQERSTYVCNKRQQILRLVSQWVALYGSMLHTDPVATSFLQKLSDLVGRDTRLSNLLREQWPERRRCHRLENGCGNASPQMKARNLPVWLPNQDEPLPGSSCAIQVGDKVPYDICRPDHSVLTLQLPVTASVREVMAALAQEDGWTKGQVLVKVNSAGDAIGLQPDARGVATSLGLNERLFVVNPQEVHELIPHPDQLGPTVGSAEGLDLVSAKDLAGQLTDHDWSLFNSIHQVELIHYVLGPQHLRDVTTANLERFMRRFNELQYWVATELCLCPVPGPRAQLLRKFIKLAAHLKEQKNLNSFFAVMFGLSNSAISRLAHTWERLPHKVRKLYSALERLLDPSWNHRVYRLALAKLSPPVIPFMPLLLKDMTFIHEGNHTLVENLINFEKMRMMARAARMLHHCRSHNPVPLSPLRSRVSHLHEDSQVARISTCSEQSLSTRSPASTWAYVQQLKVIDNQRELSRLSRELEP

As to `Cc1ccc(-c2cc3ccccc3nc2N2CCOCC2)cc1`, the Potency entry in experiment [1], in experiment [2], in experiment [3], in experiment [4] and in experiment [5] was “inactive” each time.
With `CCCCCn1c(C)c2c(OCC)cccc(=O)c2c1C`, the Potency result in experiment [1], in experiment [2] and in experiment [4] was “inactive” in each case. In experiment [3], the activation was 7.02% [at 17.1 µM, percent relative to cAMP agonist control]. Further, the activity change, negative = inhibition in experiment [5] is 23.1% [at 30.8 µM].
As to `COc1ccc(C(=O)N(Cc2ccccc2)c2cccc(C)c2)c(OC)c1OC`, the Potency entry in experiment [1], in experiment [2], in experiment [3], in experiment [4] and in experiment [5] was “inactive” throughout.
As for `CC1Oc2ccc(C#N)cc2N(Cc2ccccc2OC(F)(F)F)C1=O` (stereo not given), the Potency result in experiment [1], in experiment [2] and in experiment [4] was “inactive” in each case. Moreover, the activation in experiment [3] is 4.28% [at 17.1 µM, percent relative to cAMP agonist control]. Moreover, the activity change, negative = inhibition in experiment [5] is -10.7% [at 30.8 µM].
As for `NNC(=O)c1cccc(COCC(F)(F)C(F)F)c1`, the Potency entry in experiment [1], in experiment [2], in experiment [3], in experiment [4] and in experiment [5] was “inactive” each time.
Take `CCCCn1c(CN2CCOCC2)nc2c1c(=O)n(C)c(=O)n2C`: the Potency result in experiment [1], in experiment [2], in experiment [3], in experiment [4] and in experiment [5] was “inactive” in each case.
With `CC(C)c1ccc(C2NC(=O)c3c(sc4c3CCN(C)C4)N2)cc1` (stereo not given), the Potency result in experiment [1], in experiment [2], in experiment [3], in experiment [4] and in experiment [5] was “inactive” throughout.
For the compound `O=C(CCSc1nc2ccccc2o1)N1CCOCC1`, the Potency result in experiment [1], in experiment [2] and in experiment [4] was “inactive” throughout. In experiment [3], the activation is 0.888% [at 17.1 µM, percent relative to cAMP agonist control]. Moreover, the activity change, negative = inhibition in experiment [5] was -23.1% [at 30.8 µM].
Consider `CC1(C(=O)NS(=O)(=O)c2cccc(Cl)c2)CCN1C(=O)C1(c2ccc(Cl)cc2)CC1` (stereo not given), for which, in experiment [1], the Potency is 31.6 µM (active). For the same compound, the Potency result in experiment [2] and in experiment [4] was “inactive” throughout. In experiment [3], the activation is 2.34% [at 17.1 µM, percent relative to cAMP agonist control]. For the same compound, in experiment [5], the activity change, negative = inhibition was -16.3% [at 30.8 µM].
For `COc1ccc(NC(=O)c2c[nH]n3c(=O)cc(C4CCN(C(=O)OC(C)(C)C)CC4)nc23)cc1Cl`, the Potency in experiment [1] was 67.5 µM (active). The Potency entry in experiment [2], in experiment [3], in experiment [4] and in experiment [5] was “inactive” throughout.
For `Fc1cc(F)c(F)c(SCn2cc(Br)cn2)c1F`, the Potency result in experiment [1], in experiment [2] and in experiment [4] was “inactive” each time. Also, in experiment [3], the activation is 5.6% [at 17.1 µM, percent relative to cAMP agonist control]. Besides, the activity change, negative = inhibition in experiment [5] is -7.43% [at 30.8 µM].
Take `Nc1nc2c(ncn2[C@@H]2O[C@H](CNCc3ccccc3)[C@@H](O)[C@H]2O)c(=O)[nH]1`: the Potency entry in experiment [1], in experiment [2], in experiment [3], in experiment [4] and in experiment [5] was “inactive” each time.
Regarding `O=C1C(=Cc2cn(-c3ccccc3)nc2-c2ccc(OCc3ccccc3)cc2)SC(=S)N1CCS(=O)(=O)O`, the Potency in experiment [1] is 33.8 µM (active). Besides, the Potency entry in experiment [2], in experiment [3], in experiment [4] and in experiment [5] was “inactive” each time.
With `COc1ccc(N2CCN(S(=O)(=O)c3cc4c(cc3C)NC(=O)CO4)CC2)cc1`, the Potency result in experiment [1], in experiment [2], in experiment [3], in experiment [4] and in experiment [5] was “inactive” each time.
As to `Cc1sc(NC(=O)C2=COCCO2)nc1-c1ccc(Cl)cc1`, the Potency entry in experiment [1], in experiment [2], in experiment [3], in experiment [4] and in experiment [5] was “inactive” each time.
For the compound `O=C(/C=C/c1ccccc1)c1cc(Br)ccc(=O)c1O`, in experiment [1], the Potency was 12 µM (active). In addition, the Potency entry in experiment [2], in experiment [3], in experiment [4] and in experiment [5] was “inactive” throughout.
In the case of `Cc1ccc2oc(=O)c3cnn(CC(=O)NCCCOC(C)C)c3c2c1`, the Potency result in experiment [1], in experiment [2], in experiment [3], in experiment [4] and in experiment [5] was “inactive” throughout.
With `CCCCn1c(N)c(N(CCOC)C(=O)c2ccc(C)c(S(=O)(=O)N3CCCCC3)c2)c(=O)[nH]c1=O`, the Potency result in experiment [1], in experiment [2], in experiment [3], in experiment [4] and in experiment [5] was “inactive” in each case.
Regarding `O=c1[nH]c(Nc2ccccc2)cc2ccccc12`, the Potency in experiment [1] is 37.9 µM (active). Moreover, the Potency entry in experiment [2], in experiment [3], in experiment [4] and in experiment [5] was “inactive” in each case.
Regarding `CCCOc1cccc(C2C(C(=O)c3cccs3)=C(O)C(=O)N2Cc2cccnc2)c1` (stereo not given), the Potency result in experiment [1], in experiment [2] and in experiment [4] was “inactive” in each case. Further, the activation in experiment [3] was 2.94% [at 17.1 µM, percent relative to cAMP agonist control]. For the same compound, the activity change, negative = inhibition in experiment [5] was -13.9% [at 30.8 µM].
`Cc1cccc(CC2C(=O)Nc3ccccc32)c1` (stereo not given): the Potency result in experiment [1], in experiment [2], in experiment [3], in experiment [4] and in experiment [5] was “inactive” each time.
For the compound `NC(=O)c1cc2ccc(O)cc2oc1=NCc1ccccc1`, the Potency entry in experiment [1], in experiment [4] and in experiment [5] was “inactive” throughout. Also, the Potency in experiment [2] and in experiment [3] was 112 µM (active) each time.
Take `COc1ccccc1NC(=O)c1sc2nc(C)c(C(=O)Nc3ccc(C)cc3C)c(-c3ccco3)c2c1N`: the Potency entry in experiment [1], in experiment [2], in experiment [3] and in experiment [5] was “inactive” each time. The outcome in experiment [4] is “inactive [at 12.7 µM]”.
In the case of `Cc1c(C(=O)N2c3ccccc3CC2C)oc2ccccc12` (stereo not given), the Potency result in experiment [1], in experiment [2], in experiment [3], in experiment [4] and in experiment [5] was “inactive” throughout.
Take `O=C(CN1CCOCC1)Nc1ccccc1Sc1ccc(Cl)cc1`: the Potency result in experiment [1], in experiment [2], in experiment [3], in experiment [4] and in experiment [5] was “inactive” each time.
Take `COc1ccc(C(C#N)N2N=C(C)CC2c2ccccc2)cc1` (stereo not given): the Potency result in experiment [1], in experiment [2], in experiment [3] and in experiment [5] was “inactive” in each case. Besides, the Potency in experiment [4] is 47.8 µM (active).
